Data taken from PubChem BioAssay AID651610 (Broad Institute, 2012).
The campaign covered roughly 360,000 compounds. About 3,900 (1.1%) were called active.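 How the source made its calls: active means mean replicate inhibition score of at least 50 and every replicate individually at or above 50; inconclusive means only one of the two criteria met; inactive means mean below 50 and not all replicates reaching 50.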 The list comes from a sample in which actives are over-represented; it also holds similar structures and randomly drawn compounds.

assay: inhibitors of HIV-1 Env-driven cell-cell fusion, primary screen, HeLa-JRFL effector, CEM21 target cells, luciferase (AID 651610); conditions: stronger effect = higher value; at 16.7 µM unless noted;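 further: 0% = plate neutral controls and 100% = maraviroc near 300 nM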

Compound | inhibition
Cc1noc(C)c1NC(=O)N(C)C[C@@H]1Oc2ccc(NS(=O)(=O)c3ccc(F)cc3)cc2CC(=O)N([C@@H](C)CO)C[C@H]1C | -12% (inactive)
C[C@@H]1CCCCO[C@H](CN(C)C(=O)C2CCCCC2)[C@@H](C)CN([C@H](C)CO)C(=O)c2cc(NC(=O)C3CCCCC3)ccc2O1 | 13.6% (inactive)
C[C@@H]1CN([C@@H](C)CO)S(=O)(=O)c2ccc(-c3cccnc3)cc2O[C@H]1CN(C)CC1CCOCC1 | -3.87% (inactive)
C[C@H](CO)N1C[C@H](C)[C@@H](CN(C)Cc2ccc(Oc3ccccc3)cc2)Oc2ccc(NS(=O)(=O)c3ccc(F)cc3)cc2CC1=O | 6.63% (inactive)
CCOC(=O)C1=C(CN2CCc3ccccc32)NC(=O)NC1c1cccc([N+](=O)[O-])c1 (configuration not stated) | 64.3% [at 12.3 µM] (active)
C[C@@H]1CN([C@@H](C)CO)C(=O)c2cc(NS(C)(=O)=O)ccc2O[C@@H](C)CCCCO[C@@H]1CN(C)S(=O)(=O)c1cn(C)cn1 | -12% (inactive)
COc1ccc(NC(=O)c2oc3ccc(S(=O)(=O)N4CCOCC4)cc3c2C)cc1 | 6.27% [at 12.3 µM] (inactive)
CN(C(=O)CC(NC(=O)c1ccccc1)(c1ccccc1)c1ccccc1)c1ccccc1 | 68.6% [at 12.3 µM] (active)
C[C@@H]1CN([C@@H](C)CO)C(=O)c2cccc(NS(=O)(=O)c3ccc(Cl)cc3)c2O[C@@H]1CN(C)Cc1ccccc1 | -7.04% (inactive)
C[C@@H]1CCCCO[C@H](CN(C)C(=O)CCCN(C)C)[C@H](C)CN([C@H](C)CO)C(=O)c2cc(NC(=O)CCC(F)(F)F)ccc2O1 | 6% (inactive)
CCCCCCCCn1c2c(c(=N)c3c1CCC3)CCCC2 | 64.5% [at 12.3 µM] (active)
COc1ccccc1CNC(=O)C1CCN(S(C)(=O)=O)CC1 | -69% [at 12.3 µM] (inactive)
CO[C@H]1CN(C)C(=O)c2cc(NS(=O)(=O)c3ccccc3)ccc2OC[C@H](C)N(C(=O)NC(C)C)C[C@@H]1C | -19% (inactive)
CC(C)C(C)NC(=O)COc1nc2ccccc2nc1N(C)C1CCCCC1 (configuration not stated) | 17.4% [at 12.3 µM] (inactive)
CC1(C(=O)NCc2ccc3c(c2)OCO3)CCN1C(=O)Cc1cccc2ccccc12 (configuration not stated) | -2.06% [at 12.3 µM] (inactive)
CO[C@@H]1CN(C)C(=O)c2cc(NS(=O)(=O)c3ccccc3)ccc2OC[C@@H](C)N(C(=O)NC(C)C)C[C@@H]1C | 3.87% (inactive)
O=C(O)C1CCN(C(=O)c2cc(F)cc3c2OCOC3)CC1 | -1.42% [at 12.3 µM] (inactive)
